# This is a sample that favours compounds with a hit; in the whole collection about 12% have one here.
# G9a inh-1 = G9a (human) methyltransferase inhibition. AID 504332. Q96KQ7. hit rate 8.8% among 350,000. G9a H3K9 monomethylation, AlphaScreen, 2 h. Potency, µM (series often up to 102 µM), most hits filed as inhibitors; also: nearly all actives have a fitted effect of over 75% in size
#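 AlphaScreen read-out: biotin-H3K9 peptide (500 nM) methylation by 20 nM enzyme with 20 uM SAM, 2 h at room temperature after 15 min compound preincubation; anti-monomethyl H3K9 antibody plus donor/acceptor beads, 10 min dark.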
# HP1b binding inh = HP1-beta chromodomain-methylated histone interaction inhibition | Potency, µM (series often up to 114 µM), hits mostly inhibitors | AlphaScreen HP1-beta / biotin-H3K9me3 peptide binding | hit rate 0.56% among 390,000; also: nearly all actives have a fitted effect of over 70% in size
#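 Compound inhibition of the preformed complex between 50 nM HP1-beta and 50 nM biotinylated H3K9me3 peptide was read by AlphaScreen. Buffer was PBS pH 7.4 with 0.01% Tween-20. Incubations ran 30 min at room temperature, with 10 ug/mL donor/acceptor beads.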
# BAZ2B block = blocks human BAZ2B; hit rate 4.4% among 360,000; Potency, µM (titrated, usually from 114 µM), most hits filed as inhibitors; AID 504333; AlphaScreen BAZ2B-H3K14Ac peptide displacement; Q9UIF8; also: nearly all actives have a fitted effect of over 60% in size
#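 Protein-peptide AlphaScreen: BAZ2B 50 nM, b-H3K14Ac 50 nM, 1x PBS pH 7.4 + 0.01% Tween-20. Preincubation 30 min RT; cpd 30 min RT (top 110 uM); beads 20 min RT, light-protected.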
# JMJD2A Tudor inh = blocks the human JMJD2A Tudor domain; O75164; AlphaScreen JMJD2A-Tudor / H3K4me3 peptide binding; Potency, µM (doses to about 114 µM), most hits filed as inhibitors; hit rate 4.4% among 390,000; AID 504339; also: nearly all actives have a fitted effect of over 50% in size
# Sfp inh = inhibitors of Bacillus subtilis Sfp phosphopantetheinyl transferase; Q9F4F7; Potency, µM, most hits filed as inhibitors; hit rate 3.5% among 310,000; Biochemical Sfp PPTase activity, qHTS;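 also: the enzyme is Sfp with the accession as filed and its product quenches rhodamine fluorescence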
#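 With Hepes-Na pH 7.6 buffer containing 10 mM MgCl2, Sfp (15 nM) modified BHQ-2-YbbR (12.5 uM) using rhodamine-CoA (5 uM). Two reads 30 minutes apart at 525/598 nm yielded each well's rate.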
# L3MBTL1 inh-1 = inhibitors of human L3MBTL1; AlphaScreen L3MBTL1–H3K9me1 peptide binding; Potency, µM (titrated, usually from 57.1 µM), most hits filed as inhibitors; hit rate 0.66% among 230,000; AID 485360; also: nearly all actives have a fitted effect of over 60% in size
# Target sequence (Q9Y468 whole entry, looked up): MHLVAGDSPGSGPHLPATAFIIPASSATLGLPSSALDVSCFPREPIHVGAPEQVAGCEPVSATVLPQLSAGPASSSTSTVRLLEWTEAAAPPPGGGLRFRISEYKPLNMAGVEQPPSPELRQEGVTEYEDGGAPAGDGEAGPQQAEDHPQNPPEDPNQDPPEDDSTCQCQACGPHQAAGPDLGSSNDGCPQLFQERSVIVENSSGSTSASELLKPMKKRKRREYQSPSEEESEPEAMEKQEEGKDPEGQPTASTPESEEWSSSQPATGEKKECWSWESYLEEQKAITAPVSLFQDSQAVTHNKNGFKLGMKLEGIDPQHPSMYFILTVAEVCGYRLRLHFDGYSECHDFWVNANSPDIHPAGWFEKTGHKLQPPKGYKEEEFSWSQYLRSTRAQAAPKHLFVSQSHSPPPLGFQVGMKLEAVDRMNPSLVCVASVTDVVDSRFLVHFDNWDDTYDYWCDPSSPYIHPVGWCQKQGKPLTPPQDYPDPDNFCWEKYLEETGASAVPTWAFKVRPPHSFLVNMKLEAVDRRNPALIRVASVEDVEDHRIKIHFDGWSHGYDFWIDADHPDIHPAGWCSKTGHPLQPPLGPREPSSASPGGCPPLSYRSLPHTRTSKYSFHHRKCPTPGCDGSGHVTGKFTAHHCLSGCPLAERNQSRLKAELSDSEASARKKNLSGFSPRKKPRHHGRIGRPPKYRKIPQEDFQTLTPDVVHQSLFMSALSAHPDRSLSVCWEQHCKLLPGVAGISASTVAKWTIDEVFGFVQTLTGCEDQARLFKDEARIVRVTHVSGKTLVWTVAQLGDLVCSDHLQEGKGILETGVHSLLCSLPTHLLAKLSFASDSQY
#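 AlphaScreen proximity signal between nickel-chelate acceptor and streptavidin donor beads (final 10 ug/mL) reports binding of 50 nM L3MBTL1 to 75 nM biotin-H3 K9me1 peptide; complex incubated with compounds 30 min at room temperature; cefsulodin titration as control.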
# L3MBTL1 inh-2 = validation of human L3MBTL1 methyl-lysine binding inhibitors | shares compounds with L3MBTL1 inh-1 | L3MBTL1 methyl-lysine binding inhibition, biochemical qHTS | Potency, µM, most hits filed as inhibitors | hit rate 91% among 500 | AID 540279; also: nearly all actives have a fitted effect of over 70% in size
# L3MBTL1 ctr = interferes with AlphaScreen signal in L3MBTL1 counterscreen; shares compounds with L3MBTL1 inh-1; AlphaScreen counterscreen, signal inhibition; Potency, µM (series often up to 57.1 µM), usual class: inhibitors; 500 tested, under 10 active; AID 602224
# ME-1 growth = ME-1 cell growth inhibition | Potency, µM (top dose mostly 56.1 µM), actives largely listed as inhibitors | shares compounds with BAZ2B block | ME-1 cell proliferation, ATP luminescence, 48 h | AID 504370 | hit rate 20% among 140
# G9a inh-2 = confirmation of human histone methyltransferase G9a inhibitors. G9a H3K9 monomethylation, AlphaScreen, 2 h. hit rate 89% among 370. Potency, µM, hits mostly inhibitors. shares compounds with JMJD2A Tudor inh; also: nearly all actives have a fitted effect of over 65% in size
# Hits are given with their value; . = inactive; ? = inconclusive; / = no result shown; ! = not active in a repeat; [ ] = dose if it differs, or a comment. Calls follow the shape of the dose curve; as a rule, active = well fitted curve in the direction sought with a large enough effect; inconclusive = small, poorly fitted or top-dose-only effect, or another doubt; inactive = no such curve, though single readings can be large; an effect the other way counts as inactive or inconclusive.
SMILES,G9a inh-1,HP1b binding inh,BAZ2B block,JMJD2A Tudor inh,Sfp inh,L3MBTL1 inh-1,others
O=C1NC(=O)N(Cc2ccc(F)cc2)C(=O)/C1=C\c1ccoc1,40µM,?,50µM,79µM,.,20µM,L3MBTL1 inh-2=7.5;L3MBTL1 ctr=.
CC1CN1P(=O)(Oc1ccc2ccccc2c1)N1CC1C (stereo not drawn),/,.,/,.,/,/,
CC(C)CN1CCC2(CC1)CCN(C(=O)Oc1ccccc1)CC2,.[12.7 µM],/,/,/,.,/,
CN(N=O)c1cc(O)ccc1O,0.6µM,?,/,6.3µM,/,/,ME-1 growth=40µM
CN1CCC(N2CC3CC(C2)c2cccc(=O)n2C3)CC1 (stereo not drawn),?,.,.,.,.,40µM,L3MBTL1 inh-2=27;L3MBTL1 ctr=.
Cc1c(CCC(=O)N2CCCCC2)c(=O)oc2cc3occ(C(C)(C)C)c3cc12,.,.,.,?,/,/,
Cc1cc(/C=C2\C(=O)NC(=O)N(Cc3ccco3)C2=O)c(C)n1-c1ccc(C(=O)O)cc1,50µM,?,50µM,.,.,28µM,L3MBTL1 inh-2=13;L3MBTL1 ctr=.
NCCc1cccc(O)c1,.,/,/,/,.,/,
Cc1cc(/C=C2\C(=O)NC(=O)N(Cc3ccccc3Cl)C2=O)c(C)n1-c1ccc(C(=O)O)cc1,25µM,71µM,50µM,?,.,28µM,L3MBTL1 inh-2=5.3;L3MBTL1 ctr=.
Cc1cc(N2CCNCC2)nc2ccccc12,?,.,.,.,.,.,G9a inh-2=?
Cc1ccc(OCC(=O)N2CCN(Cc3cccnc3)CC2)cc1,2.8µM,?,/,4µM,?,.,G9a inh-2=16
CSc1ccc(CN2CCN(C(=O)COc3cccc(C)c3)CC2)cc1,10µM,40µM,50µM,8.9µM,71µM,.,G9a inh-2=40
CN1CC=C(/C=C/c2ccc(-c3ccccc3)cc2)CC1,/,.,.,.,.,.,
c1ccc(CNCCc2ccc3c(c2)OCO3)nc1,1.8µM,.,45µM,?,.,.,G9a inh-2=?
N#Cc1ccc(CN2CCC3(CC2)CCN(C(=O)Oc2ccccc2)CC3)cc1,.[12.7 µM],/,/,/,.,/,
CCC1(CC)C(=O)N(Cc2ccccc2)C(=O)N(Cc2ccccc2)C1=O,.,.,.,.,.,/,
COc1ccc(CCN)cc1OC,.,.,.,.,.,/,
O=C(Nc1ccccc1)N1CC[C@@]2(CCCN(C(=O)Oc3ccccc3)C2)C1,.[12.7 µM],/,/,/,.,/,
CCc1nc(-c2ccc(C)nc2OC)no1,?,.,.,.,.,/,G9a inh-2=1.8
O=C(COc1ccc(Cl)cc1)N1CCN(Cc2ccc([N+](=O)[O-])cc2)CC1,2.5µM,?,/,11µM,?,.,G9a inh-2=35
C#CC(C)(O)CC (stereo not drawn),.[12.7 µM],/,/,/,.,/,
Brc1nc(-c2ccccc2)nc(-c2ccccc2)c1Br,/,.,/,.,/,/,
CCOC(=O)CSc1nn(-c2ccccc2)c(=S)s1,.,.,.,.,.,/,
CCCCNC(=O)Oc1c(Br)cc2sc(=O)oc2c1Br,8.9µM,/,50µM,/,11µM,/,ME-1 growth=?
Cc1cccc(-n2c(O)c(/C=N/Nc3nc4c(c(=O)n(C)c(=O)n4C)n3C)c(=O)[nH]c2=S)c1,?,.,?,?,56µM,.,ME-1 growth=.
SMILES,G9a inh-1,HP1b binding inh,BAZ2B block,JMJD2A Tudor inh,Sfp inh,L3MBTL1 inh-1,others
Fc1cccc(CCNCc2ccccn2)c1,1.6µM,.,20µM,3.5µM,56µM,.,G9a inh-2=28
CCCCNC(=O)Oc1cc(CCl)on1,?,/,.,/,.,.,
O=C1NC(=S)N(C2CC2)C(=O)/C1=C/c1ccc2c(c1)CCN2CCCCl,11µM,?,32µM,45µM,20µM,32µM,L3MBTL1 inh-2=4.2;L3MBTL1 ctr=.
C=C1CC2C(CC[C@]3(C)C(=O)CCC23)[C@]2(C)C=CC(=O)C=C12 (stereo partly drawn),.,/,/,/,.,/,
COc1ccc(OC)c(N=Cc2c(O)[nH]c(=O)[nH]c2=O)c1,.,.,.,.,.,/,
CCn1nc(-c2ccccc2)nc2c(=O)n(C)c(=O)nc1-2,?,.,.,.,.,0.71µM,ME-1 growth=11µM
CN(CCc1ccccc1)Cc1ccccc1[N+](=O)[O-],?,.,?,.,.,/,
COc1ccc(C(=O)CN2CCCCC2)cc1,?,.,.,.,.,.,
CNC(C)[C@H](O)c1ccccc1 (stereo partly drawn),.[2.33 µM],/,/,/,.,/,
CCOc1ccc(N2C(=O)/C(=C/c3ccc(C)o3)C(=O)NC2=S)cc1,/,?,?,25µM,22µM,22µM,L3MBTL1 inh-2=2.7;L3MBTL1 ctr=.
Cc1cc(/C=C2\C(=O)NC(=O)N(Cc3ccccc3)C2=O)c(C)n1-c1ccc(Cl)c(C(=O)O)c1,13µM,.,32µM,45µM,.,4.5µM,L3MBTL1 inh-2=0.75;L3MBTL1 ctr=.
C=C1CC[C@H](O)C/C1=C/C=C1\CCC[C@]2(C)[C@H]1CC[C@H]2[C@@H](C)CCCC(C)C,.[21.5 µM],/,/,/,.,/,ME-1 growth=.
CCCCc1ccc(C(=O)O)nc1,6µM!,.,4µM,.,28µM,8.9µM,ME-1 growth=?
Cc1cc(S(=O)(=O)NCC(C)C)ccc1OCC(=O)N1CCN(Cc2ccccc2)CC1,.[12.7 µM],.,.,.,.,/,
COc1ccccc1NC(=O)c1oc2ccccc2c1NC(=O)COc1cccc(C)c1,.,.,.,.,/,/,
CCCCCCCCCC(=O)O[C@H]1CC[C@H]2[C@@H]3CCC4=CC(=O)CC[C@@H]4[C@H]3CC[C@]12C,.,/,/,/,.,/,

# Screening data: PubChem, National Center for Advancing Translational Sciences (NCATS)
